Candida biofilm – kills Candida albicans biofilms. 0.14% of 85,000 active. inhibition, % at 6 µM. AID 834. C. albicans biofilm + clotrimazole, Alamar Blue;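 active means inhibition above 20%; inactive means inhibition below 20%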;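 further: preformed 24 hr biofilms exposed to compound for 48 hr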
MRP1 act – activators of MRP-1; H69AR cells + doxorubicin, viability rescue, CellTiter-Glo; viability increase, % at 10 µM; 0.61% of 140,000 active;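 active means viability gain under doxorubicin at or above a set limit, the compound median plus 3 SD, cut at about 4.7% in these data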;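 further: MRP-1 overexpressing cells given doxorubicin 25 µM after compound pretreatment; 18-22 h compound pretreatment then 72 h with doxorubicin before readout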
Smad3 inh – blocks human Smad3 binding to FoxH1 peptide. TR-FRET Smad3/Dy647-FoxH1 peptide binding, europium anti-His. 0.29% of 88,000 active. inhibition, % at 25 µM. AID 630;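 active means compounds that reduce the energy-transfer binding signal between the protein and its labelled peptide by more than half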
Target sequence (P84022 whole entry, looked up): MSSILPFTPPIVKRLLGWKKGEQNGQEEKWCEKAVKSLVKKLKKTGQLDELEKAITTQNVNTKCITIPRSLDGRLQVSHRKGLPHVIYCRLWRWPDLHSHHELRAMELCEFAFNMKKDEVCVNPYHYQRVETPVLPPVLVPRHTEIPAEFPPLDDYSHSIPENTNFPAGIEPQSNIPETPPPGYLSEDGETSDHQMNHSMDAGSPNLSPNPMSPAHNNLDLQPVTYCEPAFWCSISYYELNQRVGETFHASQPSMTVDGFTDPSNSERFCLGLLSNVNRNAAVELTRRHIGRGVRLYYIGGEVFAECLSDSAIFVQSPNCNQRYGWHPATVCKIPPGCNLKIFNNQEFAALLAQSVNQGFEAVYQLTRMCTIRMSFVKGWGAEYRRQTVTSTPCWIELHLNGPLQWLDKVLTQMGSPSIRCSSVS
MRP resist rev – MRP-mediated drug resistance reversal; H69AR cells + 2 uM doxorubicin, CellTiter-Glo, 72 h; 0.04% of 85,000 active; differential viability (reversal), % at 10 µM;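 active means viability drop by adding the cancer drug above about 55%, with treated viability meeting a 40% cutoff, limit read from the data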;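 further: larger differential means the compound sensitizes cells more to doxorubicin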
Hits are given with their value; . = inactive; / = not tested or not shown; [ ] = remark or other dose. A selection: hits, their analogues and other compounds. The true share with any hit is near 0.83%.

SMILES | Candida biofilm | MRP1 act | Smad3 inh | MRP resist rev
Cc1ccsc1CNn1cnnc1SCc1ccc(Cl)cc1 | . | 6.3 | . | .
Clc1cccc(Cl)c1/C=N\Nc1nccs1 | / | . | / | /
Oc1ccc(C2Nc3cccc4cccc(c34)N2)c(O)c1 | . | . | . | .
Cc1cccc(CSc2nc3c(cc2C#N)CCC3)c1 | . | . | 58[fluorescence artefact?] | .
COc1ccc(OC)c(-c2csc(NC(=O)C3c4ccccc4Oc4ccccc43)n2)c1 | / | 9.4 | / | /
CCc1nnc(NC(=O)CCC(=O)N2CCN(CCc3ccccc3)CC2)s1 | . | . | . | .
Cc1ccc(C)c(/C(O)=C2\C(=O)C(=O)N(CCCn3ccnc3)C2c2ccncc2)c1 (stereo not drawn) | . | 7.3 | . | .
CCSc1nnc(-c2ccc(Cl)cc2)c2ccccc12 | / | . | / | /
CN(C)C[C@H]1CCC[C@@H](CN(C)C)C1=O | / | / | . | /
O=C(O)[C@@H]1[C@H](C(=O)NCc2cccnc2)[C@@H]2C=C[C@H]1O2 | / | / | . | /
CCOC(=O)CSc1nc(N)nc(C)c1Br | . | 18.7 | . | .
CN1/C(=C\C(=O)COC(=O)Cn2nnc(-c3ccccc3)n2)C(C)(C)c2ccccc21 | . | . | . | .
CC[N+](C)(CC)CCN1C(=O)c2ccccc2S1(=O)=O | / | / | . | /
CCN1CCC(O)([C@H](C(=O)O)c2ccccc2)CC1 | / | / | . | /
NC(N)=N/N=C(/c1ccc(Cl)cc1)C1CC1 | / | / | . | /
CN(N=O)c1ccc(/C=C/c2ccnc3ccccc23)cc1 | / | / | . | /
O[C@@H](c1cc(C(F)(F)F)nc2c(Cl)cc(Cl)cc12)[C@@H]1CCCCN1 | / | / | . | /
CCc1nnc(NC(=O)c2ccc(COc3ccc(C)cc3)o2)s1 | . | 6.2 | . | .
CCC1(C)Cc2c(sc3nnn(Cc4ccccc4Cl)c(=O)c23)CO1 (stereo not drawn) | / | 8.0 | / | /
Cc1ccc(NC(=O)CC2SC(=O)N(c3ccccc3)C2=O)cc1 (stereo not drawn) | . | . | . | .
Cc1nc(=O)c(-c2ccccc2)c(C)n1-c1cccc(C(=O)O)c1 | . | 6.0 | . | .
O=C(Nc1cccnc1)C1CC(c2ccc(Cl)c(Cl)c2)=NO1 (stereo not drawn) | . | 6.0 | . | .
CC(=O)[C@@]1(N=Nc2ccc(S(N)(=O)=O)cc2)CCOC1=O | / | / | 52 | /
O=c1c[n+](CCCC[n+]2cc(=O)o[nH]2)[nH]o1 | / | / | . | /
C(=N\Nc1nnc2c(n1)[nH]c1ccccc12)/c1cccnc1 | / | / | . | /
SMILES | Candida biofilm | MRP1 act | Smad3 inh | MRP resist rev
Cc1nc(C)c(C(=O)NNS(=O)(=O)c2ccccc2)s1 | / | 5.2 | / | /
Ic1ccc2c(c1)N(c1ccccc1)c1cc(Nc3ccc4nc5ccc(I)cc5[n+](-c5ccccc5)c4c3)ccc1N2 | / | / | 89.7 | /
COc1ccc2nc(/N=C(\N)NC(=O)N3c4ccccc4Sc4ccccc43)nc(C)c2c1 | / | . | / | /
O=C(CSc1ccc2nnc(-c3ccccn3)n2n1)N1CCOCC1 | 46 | . | . | .
COC(=O)c1cn(NC(=O)c2cccc(N(C)C)c2)c(=O)c2ccccc12 | / | . | / | /
COc1ccccc1-c1nc(C#N)c(N2CCc3ccccc3C2)o1 | . | 5.3 | . | .
O=C(O)c1ccncc1.O=C(O)c1ccncc1.[Cl][Pt]([Cl])([Cl])[Cl] | / | / | 72 | /
O=C(Cc1ccc(Br)cc1)OCC(=O)c1ccc2c(c1)OCCO2 | . | . | . | .
Cc1ccc(NC(=S)Nc2ccc(Br)cc2)cc1 | / | . | / | /
COc1ccc(C(C)=O)cc1CSc1nnc(Nc2ccc(C)cc2C)s1 | / | . | / | /
CNc1sc(C(=O)c2ccccc2F)c(N)c1-c1nc2ccccc2s1 | . | 6.8 | . | .
NC(N)=NNC(=O)C(=O)O | / | / | . | /
CC(=O)O[C@H]1CC[C@@]2(C)C(=CC[C@@H]3[C@H]4CC[C@@H]([C@H](C)C(=O)O)[C@]4(C)CC[C@H]32)C1 | / | / | 52.4 | /
CCCCC1S/C(=N/N=C/c2ccc(OC)cc2)N(Cc2ccc(OC)cc2)C1=O (stereo not drawn) | . | 5.4 | . | .
CC(=O)O[C@H]1CC[C@@]2(C)C(=CC[C@@H]3[C@H]4CC[C@@H](c5cc(C(F)(F)F)n(C(C)=O)n5)[C@]4(C)CC[C@H]32)C1 | / | / | . | /
Cc1sc2ccccc2[n+]1CCC(=O)O | / | / | 72 | /
COC(=O)CSc1nc(NC(C)=O)nc(C)c1Br | . | . | . | .
CC1CCCCN1C(=O)CSc1nnc(CSc2ncccn2)n1C (stereo not drawn) | . | . | 73.1 | .
CN(C)C(=O)c1ccc2c(c1[N+](=O)[O-])C(=O)c1ccccc1C2=O | / | . | / | /
Cc1ccc(OCc2nc(-c3ccc(Cl)cc3)n[nH]2)cc1 | . | 5.4 | . | .
CCC1(C)Cc2c(sc3nnn(CC(=O)Nc4ccccc4C)c(=O)c23)CO1 (stereo not drawn) | / | . | / | /
COC(=O)C(CC(C)C)NC(=O)CSc1nc(-c2ccccc2)c(C#N)c(=O)[nH]1 (stereo not drawn) | . | 11 | . | .
CC(C)CCC[C@@H](C)[C@@H]1CC[C@@H]2[C@H]3CC[C@H]4C[C@@H](N)CC[C@]4(C)[C@@H]3CC[C@]21C | / | / | . | /
CCN=C1SC(CC(=O)NCCc2ccc(OC)cc2)C(=O)N1CC (stereo not drawn) | / | . | / | /
Cc1cc2nc(/N=C(\N)NC(=O)N3c4ccccc4Sc4ccccc43)nc(C)c2cc1C | / | 12 | / | /
SMILES | Candida biofilm | MRP1 act | Smad3 inh | MRP resist rev
Cn1c(CSc2ncccn2)nnc1SCC(=O)N1CCCCC1 | . | . | . | .
CCC1(C)Cc2c(sc3nnn(CC(=O)Nc4ccccc4)c(=O)c23)CO1 (stereo not drawn) | / | 5.0 | / | /
COc1ccc(OCC(=O)Nc2ccccc2O)cc1 | 81.8 | . | . | .
COC(=O)c1cn(NC(=O)c2cccc(F)c2)c(=O)c2ccccc12 | 59.7 | . | . | .
CCN(C(=O)c1cc2cc3ccc(C)cc3nc2o1)c1ccc(OC)cc1 | . | 6.6 | . | .
N#CC1=C(N)N(c2ccc(Br)cc2)C2=C(C(=O)CCC2)C1c1cccnc1 (stereo not drawn) | . | . | . | 59
Cc1cccc(N=Nc2ccc(O)c3ncccc23)c1 | / | . | / | /
CCCn1c(=O)c(C(=O)Nc2nnc(CC)s2)c(O)c2ccccc21 | . | / | 52.7[fluorescence artefact?] | .
CCOc1ccc(OCC)c(-c2c(=O)n(OCc3ccc(C(C)(C)C)cc3)c3ccccc3[n+]2[O-])c1 | / | 6.6 | / | /
CCC(C)c1ccc(O)c(NC(=O)c2ncn[nH]2)c1 (stereo not drawn) | . | 5.3 | . | .
C[C@H](NCCN(C)C)[C@@H]1CC[C@@H]2[C@H]3CCc4cc(O)ccc4[C@@H]3CC[C@]21C | / | / | . | /
CN=C1S/C(=C\c2ccc(N3CCOCC3)cc2C)C(=O)N1C | / | . | / | /
Nc1cccc(OCc2nc(N)nc(N)c2-c2ccc(Cl)cc2)c1 | / | / | . | /
COc1ccc(-n2c(C)nc(=O)c(-c3ccccc3)c2C)cc1 | . | 8.2 | . | .
Cc1ccc(O)c(/C=N/NC(=O)c2[nH]ncc2Br)c1 | / | 4.9 | / | /
CN=C1S/C(=C\c2cc(C)n(-c3ccccc3F)c2C)C(=O)N1C | / | 5.9 | / | /
COc1ccc(-c2cc(C(=O)Nc3sc4c(c3C#N)CCCC4)c3ccccc3n2)cc1 | / | 6.0 | / | /
N#Cc1cc2c(nc1SC1CCCCC1O)CCCC2 (stereo not drawn) | . | . | 92.5 | .
CCCn1c(=O)c(C(=O)Nc2cnccn2)c(O)c2ccccc21 | . | / | . | .
